# BoNT A protease – BoNT/A light chain protease inhibitors, primary screen, biochemical, flow cytometry, MLPCN library. inhibition, % at 10 µM. multiplex microsphere protease substrate cleavage. 0.17% of 360,000 active. Botulinum neurotoxin type A light chain protease (Clostridium botulinum A str. ATCC 3502); also: plate controls were buffer without enzyme for full effect and enzyme alone for no effect
# MazEF act – activators of E. coli MazEF toxin-antitoxin RNase, primary screen, biochemical, fluorescence, uHTS. Endoribonuclease toxin MazF (Escherichia coli (strain K12)), P0AE70. FAM/BHQ RNA-DNA oligo cleavage fluorescence, 5 h. activation, % at 20 µM. 0.32% of 350,000 active. AID 504720, 2011; in the data active = activation above about 50%
# Target sequence (P0AE70 whole entry, looked up): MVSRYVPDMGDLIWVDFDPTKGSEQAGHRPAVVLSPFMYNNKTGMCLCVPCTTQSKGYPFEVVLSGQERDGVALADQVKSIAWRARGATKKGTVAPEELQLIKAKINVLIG
# BoNT-F LC inh – BoNT/F light chain protease inhibitors, primary screen, biochemical, flow cytometry, MLPCN library | inhibition, % at 10 µM | Botulinum neurotoxin type F light chain protease (Clostridium botulinum) | 0.22% of 360,000 active | Multiplex microsphere protease cleavage assay; in the data active = inhibition above about 35%, passing the limit was not always enough; inconclusive = no clear call, values can overlap the other calls; also: plate controls were buffer without enzyme for full effect and enzyme alone for no effect
# Anthrax LF inh2 – Bacillus anthracis LF protease inhibitors, primary screen, biochemical, multiplex microsphere, MLPCN library; Lethal factor (Bacillus anthracis), P15917; multiplex microsphere protease cleavage assay; inhibition, % at 10 µM; 0.12% of 360,000 active; AID 588501, 2011; also: plate controls were buffer without enzyme for full effect and enzyme alone for no effect
# Autofluor counter – flagged as autofluorescent in microsphere protease counterscreen; AID 624483; compound autofluorescence counterscreen, microsphere flow cytometry; active compounds read high; 3.1% of 360,000 active; fluorescence intensity (test concentration not listed); in the data active = fluorescence intensity above about 16000; inconclusive = no clear call, values can overlap the other calls
# * = called active by the depositor; ? = inconclusive; · = not tested or not shown. This is a sample that favours compounds with a hit; in the whole collection about 3.7% have one here. Rule as the data show it, unless noted: active = inhibition above about 30%; inconclusive = no clear call, values can overlap the other calls; inactive = below that.
SMILES,BoNT A protease,MazEF act,BoNT-F LC inh,Anthrax LF inh2,Autofluor counter
Cc1nc(Nc2ccc3c(c2)OCO3)c2oc3ccccc3c2n1,?,7,-5,-4,24138*
OC(c1ccccc1)c1nc(-c2csc3ccccc23)cs1 (stereo not given),0,·,-3,-3,3982
Cc1ccccc1N1CCN(Cc2c(C#N)c3ccccc3n2C)CC1,-4,2,-6,-1,23866*
Cc1nnc(SC(C)C(=O)Nc2ccc(S(=O)(=O)N3CCCCCC3)cc2)s1 (stereo not given),0,7,-1,-2,22908*
CCN(CC(=O)Nc1ccc(NC(C)=O)cc1)C(=O)c1cc([N+](=O)[O-])ccc1Sc1ccc(Cl)cc1,0,-10,-12,0,4237
CC(=NCc1cccnc1)c1c(O)n(-c2ccccc2C)c(=O)[nH]c1=O,-2,-4,-5,2,20266*
COc1cccc(CNc2nc3cc(-c4ccc(OC)cc4C)sc3c(=O)n2C)c1,0,·,-2,2,3747
Cc1ccc(NC(=O)c2ccc(COc3ccccc3)o2)nc1,2,-2,7,-1,5244
Cc1ccc(S(=O)(=O)NC2(C(=O)O)CCCCC2)cc1,-2,3,-2,-1,23381*
COC(=O)C(CCC(=O)CN1C(=O)c2ccccc2C1=O)N1C(=O)c2ccccc2C1=O (stereo not given),0,3,-6,-5,4263
Cc1ccc(C(=O)CSc2n[nH]c(C)n2)cc1,0,4,-2,-4,9972
Nc1nnn(CC(=O)N/N=C/c2cccc(Cl)c2)n1,-5,-3,2,-10,3170
CSc1ccc(CNC(=O)C(C)n2nc(C)c3c(C)n(-c4ccccc4)nc3c2=O)cc1 (stereo not given),0,10,-3,-1,5681
CCOc1ccc(N(CC(=O)Nc2ccc(OC)cc2)S(=O)(=O)c2c(C)noc2C)cc1,0,7,-3,-16,4033
COc1cccc(C2CC(c3ccccc3)Nc3ncnn32)c1 (stereo not given),0,-3,0,0,22399*
CCOC(=O)C(=C1Nc2ccccc2N1)n1c(-c2cccnc2)nc2ccccc21,0,·,-2,-5,6522
COC(=O)Cn1cc(S(=O)(=O)NCc2ccc(C)cc2)c2cc([N+](=O)[O-])ccc21,-1,-6,24,-10,2975
COc1cc(C2=NOC(C(=O)NCc3ccc(F)cc3)C2)cc(OC)c1OC (stereo not given),-2,2,-6,0,17938*
CC(C)(C)c1nnc(NC(=O)C2CCN(C(=O)c3ccco3)CC2)s1,-3,5,-2,-4,4322
CCCn1cc(C(CC(=O)O)C(=O)O)c2ccccc21 (stereo not given),-1,-4,-2,0,24400*
COc1cc(Cl)c(C)cc1NC(=O)CCCN1C(=O)CCC1=O,1,2,-2,-3,19155*
CC(=O)Oc1cccc2c1C(=O)C1CC=CC(OC(C)=O)C1C2=O (stereo not given),0,37,4,-8,4016
O=[N+]([O-])c1ccc(N=Nc2c(O)[nH]c3ccc(F)cc23)cc1,0,-24,23,4,4400
C=CCn1c(CCNC(=O)c2cccs2)nnc1SCC(=O)c1ccc(Br)cc1,-1,-2,0,1,20927*
Cc1ccc(/C=C2/C(=O)c3ccc(C(=O)O)cc3C2=O)o1,0,4,-7,-16,4635
SMILES,BoNT A protease,MazEF act,BoNT-F LC inh,Anthrax LF inh2,Autofluor counter
CC12CCC(C(=O)NCCCN3CCOCC3)(OC1=O)C2(C)C (stereo not given),-2,3,-4,-1,22515*
Cc1cc2c(cc1C)NC(CC(=O)NCc1ccccc1)C(=O)N2 (stereo not given),2,10,2,2,23973*
CCCN(CC(=O)Nc1ccccc1C)C(=O)c1ccc(N2CCCC(C)C2)c([N+](=O)[O-])c1 (stereo not given),-1,1,-8,-3,6585
CC(C)(C)c1ccc(C(=O)N/C(=C\c2ccco2)C(=O)Nc2ccccc2C(=O)O)cc1,-5,-5,4,-13,3805
CN=C1SC(CC(=O)Nc2cccc(C(F)(F)F)c2)C(=O)N1C (stereo not given),-1,3,-5,-1,16700*
Cc1cc(OC(=O)N(C)C)nc(SCc2c(Cl)cccc2Cl)n1,-1,-12,-1,-5,4494
CCc1ccc(CNCCNCC(C)O)cc1 (stereo not given),-2,8,-9,-1,21353*
COc1ccc(NC(=O)CSc2nnc(-c3cccnc3)o2)c(OC)c1,-2,-2,-3,3,?
CC(C)CCNC(=O)CN(C(=O)Cn1nnc(-c2ccccc2F)n1)c1cccc2c1CCCC2,4,7,7,-10,20259*
CC#CCCCC(=O)Nc1cccc(C(=O)O)c1,6,-2,7,-4,19921*
CC(C)OC(=O)c1nnn(-c2nonc2N)c1CN1CCc2ccccc2C1,0,8,-5,0,5610
O=C(Nc1ccccc1)N1CCC(C(=O)N(Cc2ccco2)Cc2cccs2)CC1,?,-2,4,-3,20994*
CCC1(c2ccccc2)NC(=O)N(CC(=O)Nc2cccc(S(=O)(=O)N3CCCCC3)c2)C1=O (stereo not given),3,1,1,3,6220
O=C1Nc2ccccc2N=C(c2ccccc2)C1N1CCOCC1 (stereo not given),?,-3,-1,-2,21946*
CCCn1c(SCC(=O)N2CCCC2)nc2c1c(=O)n(C)c(=O)n2C,?,-5,-1,-3,22149*
COc1ccc(CC(=O)OCC(=O)NC(=O)NC23CC4CC(CC(C4)C2)C3)cc1,-1,-3,-1,-1,24237*
CCCc1cc(C(=O)OC)c(NC(=O)OCC)s1,?,-11,11,-12,18061*
CN1OC[C@@H]2CN(Cc3ccc(Cl)cc3)[C@H](c3ccc(N4CCCCC4)cc3)C[C@@H]21,-7,·,2,-18,13802
CC(=O)c1ccc(NC(=O)COC(=O)CCC(=O)c2cccs2)cc1,-1,2,-3,-2,9166
Cn1c(SCC(=O)c2ccccc2)nnc1-c1ccccn1,1,2,?,4,3879
CCC(=O)Nc1cc(-c2nn(C)c(=O)c3ccccc23)ccc1N1CCCCC1,0,2,-5,-2,3552
O=C(c1ccccc1)c1nc2ccccc2n(CCCn2c(=O)c(C(=O)c3ccccc3)nc3ccccc32)c1=O,1,-1,0,6,16402*
Cn1cnc(S(=O)(=O)N2CCCCC2c2cc(C(=O)Nc3ccc(F)c(Cl)c3)no2)c1 (stereo not given),0,·,9,-1,3360
Cc1ccc(S(=O)(=O)N(CC(=O)N/N=C/c2cccc(C)c2)c2cccc3cccnc23)cc1,1,6,?,-4,4609
COc1ccc(OCCN2C(=O)c3ccccc3C2=O)cc1,1,3,4,-2,2165
